The source made the active and inactive calls.

One experiment deals with Albumin (Bos taurus) (UniProt P02769). As to the kind of experiment: compounds binding labelled BSA control protein – biochemical, small-molecule microarray, Alexa647 label, 635/667 nm fluorescence, artefact control for SMM control protein annotation, profiling panel (AID 1118).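 Also: score merges 667 nm emission intensity and signal-to-noise per printed compound spot.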 The conditions noted are these: BSA-A647 binding, fluorescence 635 nm, higher = more signal.
A short description of experiment [1]: probe aXIP binding to arrayed compounds – biochemical, NeuroSMM set, 635/667 nm fluorescence, primary screen (AID 1119).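 Also: probe is the protein aXip251-270 applied at 1 µg/mL to compound-printed slides; binding of probe to printed compounds measured as 667 nm fluorescence plus signal to noise.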 The following applies: small-molecule microarray, higher = more signal, called active from +8 up or from −8 down.
Experiment [2] in a line: probe aNOTCH3 binding on compound microarray – biochemical, small-molecule microarray, 635/667 nm fluorescence, primary screen (AID 1120).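 Also: probe is a biotin-tagged antibody raised against NOTCH3 rather than NOTCH3 protein; score merges spot fluorescence near 667 nm with spot signal to noise.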 The following applies: higher = more signal.
Experiment [3] is described as follows: probe aNOTCH2 binding on compound microarray – biochemical, small-molecule microarray, 635/667 nm fluorescence, primary screen (AID 1121).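 Also: score merges feature fluorescence read at 667 nm with its signal to noise.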 The conditions noted are these: higher = more signal.
The target in experiment [4] is Carbonic anhydrase 2 (Homo sapiens) (UniProt P00918). As to the kind of experiment: compounds binding carbonic anhydrase 2 – biochemical, small-molecule microarray, Alexa647-labelled CAII, profiling panel (AID 1122). The following applies: CAII-A647 binding fluorescence, higher = more signal.
The nature of experiment [5]: COS7 lysate on small-molecule microarray, probe aHis, 635 nm (AID 1123).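 Also: z-score combines 667nm fluorescence intensity with signal-to-noise per printed compound spot.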 The following applies: COS7 cell lysate, fluorescence, higher = more signal.
A short description of experiment [6]: probe aLAP1 signal on lysate-treated microarray – cell lysate, small-molecule microarray, COS7 lysate, primary screen (AID 1124).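 Also: lysate comes from COS7 cells expressing LAP1 and is applied at 0.3 µg/mL; score merges spot fluorescence near 667 nm with signal-to-noise over triplicate slides.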 The following applies: probe aLAP1, fluorescence, higher = more signal.
The test system of the next experiment is Sam68 (KHDRBS1). As to the kind of experiment: compounds binding KHDRBS1 protein – biochemical, small-molecule microarray, 635 nm fluorescence, primary screen (AID 1125).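 Also: score merges 667 nm channel intensity with signal to noise over triplicate slides.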 The conditions noted are these: higher = more signal.
Experiment [7] concerns Chordin-like protein 2 (CHRDL2). As to the kind of experiment: compounds binding chordin-like 2 – biochemical, small-molecule microarray, 635 nm fluorescence, primary screen (AID 1126).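 Also: printed compound slides probed with Chrdl2 protein at 4 µg/mL for 1 h at 4 C; score merges 667 nm emission intensity with signal to noise over three replicate slides.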 The following applies: fluorescence 635 nm, higher = more signal.
Experiment [8] deals with Concanavalin-A (Canavalia ensiformis) (UniProt P02866). As to the kind of experiment: compounds binding concanavalin A lectin – biochemical, small-molecule microarray, Alexa647 label, 635 nm, artefact control for SMM control protein annotation, primary screen (AID 1127).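 Also: z combines 667 nm emission intensity with signal-to-noise across three replicate slides.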 The following applies: ConA-A647 binding fluorescence, higher = more signal.
The nature of experiment [9]: compounds binding Alexa647 anti-His antibody – biochemical, small-molecule microarray, 635 nm fluorescence, artefact control for SMM control protein annotation, primary screen (AID 1128).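 Also: score merges feature fluorescence with signal-to-noise for each printed compound spot.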 The conditions noted are these: higher = more signal.
The subject of experiment [10] is Human papillomavirus type 1a E7 protein (residues 1-88). Description: HPV1a E7 small-molecule binders, primary screen, biochemical, small-molecule microarray, residues 1-88, 635 nm (AID 1129). The following applies: small-molecule microarray binding, fluorescence 635 nm; higher = more signal.
Experiment [11] has as its target Focal adhesion kinase 1 (Homo sapiens) (UniProt Q05397). As to the kind of experiment: PTK2 protein binding on printed compound slides – biochemical, small-molecule microarray, 635/667 nm fluorescence, BSA, DTT, primary screen (AID 1130).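 Also: composite of spot emission at 667 nm and signal to noise over triplicate slides.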 The following applies: 635 nm fluorescence, higher = more signal.
Experiment [12] concerns Fibrinogen (Alexa647-labelled). As to the kind of experiment: Alexa647-fibrinogen binding to printed small molecules – biochemical, small-molecule microarray, 635/667 nm fluorescence, artefact control for SMM control-protein annotation, profiling panel (AID 1131).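 Also: z-score merges 667 nm fluorescence with per-spot signal-to-noise over triplicate slides.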 The following applies: fibrinogen-A647 binding fluorescence, higher = more signal.
Experiment [13] addresses Follistatin (Homo sapiens) (UniProt P19883). Description: FST protein binding to printed compounds – biochemical, small-molecule microarray, 635/667 nm fluorescence, primary screen (AID 1132). The conditions noted are these: 635 nm fluorescence, higher = more signal.
For experiment [14], the target named is Fibroblast growth factor 2 (Homo sapiens) (UniProt P09038). As to the kind of experiment: basic fibroblast growth factor binding to printed compounds – biochemical, small-molecule microarray, 635/667 nm fluorescence, primary screen (AID 1133). The conditions noted are these: FGF2, fluorescence 635/667, higher = more signal.
Experiment [15] can be described thus: JC-1 mitochondrial potential readout, lung cancer cells – cell-based, A549, JC-1 fluorescence, basal, 24 h, 100 nL, profiling panel (AID 1138).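 Also: A549 lung adenocarcinoma cells under basal conditions with no added stimulus; test concentration not given here.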 The conditions noted are these: higher = more signal.
In a further experiment the test system is Lefty1. Description: Lefty1 protein binding to printed compounds – biochemical, small-molecule microarray, 635/667 nm fluorescence, primary screen (AID 1139). The following applies: fluorescence 635/667, higher = more signal.
Experiment [16] has as its system wheat germ agglutinin (Triticum aestivum), Alexa647-labelled. Description: Alexa647-WGA lectin binding to printed small molecules – biochemical, small-molecule microarray, 635/667 nm fluorescence, artefact control for SMM control-protein annotation, profiling panel (AID 1140).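 Also: score merges 667 nm feature emission with signal to noise over triplicate slides.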 The following applies: WGA-A647 binding, 635 nm fluorescence, higher = more signal.
Experiment [17] deals with Luciferin 4-monooxygenase (Photinus pyralis) (UniProt P08659). Description: inhibition of purified Photinus pyralis luciferase – biochemical, luminescence, purified enzyme, 2006 set, primary screen (AID 1141).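 Also: cell-free assay with purified firefly luciferase at 100 ng per well in PBS; test concentration not given here.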 The following applies: purified firefly luciferase, SteadyGlo luminescence, 30 min; higher = more signal, called active from +8 up or from −8 down.
Luciferin 4-monooxygenase (Photinus pyralis), sequence (P08659 whole entry, looked up): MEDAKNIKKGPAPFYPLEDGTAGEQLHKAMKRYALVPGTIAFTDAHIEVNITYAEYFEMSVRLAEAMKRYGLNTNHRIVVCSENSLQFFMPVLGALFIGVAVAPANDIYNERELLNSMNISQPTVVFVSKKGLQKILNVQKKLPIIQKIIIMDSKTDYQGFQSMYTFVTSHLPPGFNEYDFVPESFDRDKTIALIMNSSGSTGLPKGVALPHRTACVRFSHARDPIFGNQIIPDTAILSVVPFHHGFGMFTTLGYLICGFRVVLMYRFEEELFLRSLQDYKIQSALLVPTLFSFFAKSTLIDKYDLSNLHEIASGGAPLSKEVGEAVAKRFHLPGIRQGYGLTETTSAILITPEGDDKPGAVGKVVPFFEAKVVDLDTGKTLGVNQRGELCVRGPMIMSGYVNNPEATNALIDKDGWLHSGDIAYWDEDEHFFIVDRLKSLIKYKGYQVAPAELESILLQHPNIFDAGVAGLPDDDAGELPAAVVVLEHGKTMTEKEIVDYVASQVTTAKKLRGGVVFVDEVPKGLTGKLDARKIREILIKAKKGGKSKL

Follistatin (Homo sapiens), sequence (P19883 whole entry, looked up): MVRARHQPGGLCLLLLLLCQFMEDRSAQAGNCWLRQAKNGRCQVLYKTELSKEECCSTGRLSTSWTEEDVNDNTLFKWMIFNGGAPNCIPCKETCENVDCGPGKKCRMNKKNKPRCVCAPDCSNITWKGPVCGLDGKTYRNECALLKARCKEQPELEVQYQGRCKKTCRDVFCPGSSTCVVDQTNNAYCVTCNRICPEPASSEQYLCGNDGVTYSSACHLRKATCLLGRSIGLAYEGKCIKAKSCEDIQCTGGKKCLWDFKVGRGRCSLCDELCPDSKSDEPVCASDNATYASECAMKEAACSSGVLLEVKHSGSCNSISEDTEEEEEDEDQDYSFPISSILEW
Concanavalin-A (Canavalia ensiformis), sequence (P02866 whole entry, looked up): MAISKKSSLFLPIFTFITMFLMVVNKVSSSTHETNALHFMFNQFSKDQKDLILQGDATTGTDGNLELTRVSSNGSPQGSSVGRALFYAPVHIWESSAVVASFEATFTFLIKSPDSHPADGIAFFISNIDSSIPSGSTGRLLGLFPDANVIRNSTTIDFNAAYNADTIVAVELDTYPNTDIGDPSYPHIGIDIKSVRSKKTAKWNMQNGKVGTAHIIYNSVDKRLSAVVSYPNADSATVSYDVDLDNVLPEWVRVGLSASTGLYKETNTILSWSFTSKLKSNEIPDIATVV
Focal adhesion kinase 1 (Homo sapiens), sequence (Q05397 whole entry, looked up): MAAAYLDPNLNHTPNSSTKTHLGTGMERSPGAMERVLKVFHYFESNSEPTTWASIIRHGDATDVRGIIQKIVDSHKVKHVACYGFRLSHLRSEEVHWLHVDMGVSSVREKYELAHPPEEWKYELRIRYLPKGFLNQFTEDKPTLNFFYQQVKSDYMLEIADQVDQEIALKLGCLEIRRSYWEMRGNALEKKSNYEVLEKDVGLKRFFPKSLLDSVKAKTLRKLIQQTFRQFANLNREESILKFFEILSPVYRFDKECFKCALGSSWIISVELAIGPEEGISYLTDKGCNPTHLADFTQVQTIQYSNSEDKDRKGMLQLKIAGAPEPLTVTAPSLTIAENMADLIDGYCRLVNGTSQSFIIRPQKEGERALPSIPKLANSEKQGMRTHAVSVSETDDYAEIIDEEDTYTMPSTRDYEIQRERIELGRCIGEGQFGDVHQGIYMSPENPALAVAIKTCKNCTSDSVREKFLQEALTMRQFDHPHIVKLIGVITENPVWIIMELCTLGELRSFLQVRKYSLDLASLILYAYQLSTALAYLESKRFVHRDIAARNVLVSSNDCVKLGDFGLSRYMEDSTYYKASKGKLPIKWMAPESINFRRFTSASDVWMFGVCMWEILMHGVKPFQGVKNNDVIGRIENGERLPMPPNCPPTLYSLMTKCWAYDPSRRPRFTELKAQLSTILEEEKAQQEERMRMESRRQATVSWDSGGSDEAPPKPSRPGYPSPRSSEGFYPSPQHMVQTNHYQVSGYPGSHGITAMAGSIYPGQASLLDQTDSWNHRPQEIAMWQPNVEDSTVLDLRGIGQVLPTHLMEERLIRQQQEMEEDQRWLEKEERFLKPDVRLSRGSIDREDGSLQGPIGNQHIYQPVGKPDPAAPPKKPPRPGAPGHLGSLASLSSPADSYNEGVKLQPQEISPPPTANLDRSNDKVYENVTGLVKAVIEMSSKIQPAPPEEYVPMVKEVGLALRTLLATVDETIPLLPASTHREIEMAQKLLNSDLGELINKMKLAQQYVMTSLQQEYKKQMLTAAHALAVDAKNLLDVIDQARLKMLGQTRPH
Fibroblast growth factor 2 (Homo sapiens), sequence (P09038 whole entry, looked up): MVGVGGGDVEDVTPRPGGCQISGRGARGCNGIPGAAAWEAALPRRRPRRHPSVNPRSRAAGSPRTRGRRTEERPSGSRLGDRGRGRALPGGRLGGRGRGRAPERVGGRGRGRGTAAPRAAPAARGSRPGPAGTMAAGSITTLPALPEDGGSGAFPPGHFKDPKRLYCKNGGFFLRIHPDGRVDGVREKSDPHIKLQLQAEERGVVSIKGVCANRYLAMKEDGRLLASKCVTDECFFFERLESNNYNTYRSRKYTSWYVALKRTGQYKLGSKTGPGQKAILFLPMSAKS
Albumin (Bos taurus), sequence (P02769 whole entry, looked up): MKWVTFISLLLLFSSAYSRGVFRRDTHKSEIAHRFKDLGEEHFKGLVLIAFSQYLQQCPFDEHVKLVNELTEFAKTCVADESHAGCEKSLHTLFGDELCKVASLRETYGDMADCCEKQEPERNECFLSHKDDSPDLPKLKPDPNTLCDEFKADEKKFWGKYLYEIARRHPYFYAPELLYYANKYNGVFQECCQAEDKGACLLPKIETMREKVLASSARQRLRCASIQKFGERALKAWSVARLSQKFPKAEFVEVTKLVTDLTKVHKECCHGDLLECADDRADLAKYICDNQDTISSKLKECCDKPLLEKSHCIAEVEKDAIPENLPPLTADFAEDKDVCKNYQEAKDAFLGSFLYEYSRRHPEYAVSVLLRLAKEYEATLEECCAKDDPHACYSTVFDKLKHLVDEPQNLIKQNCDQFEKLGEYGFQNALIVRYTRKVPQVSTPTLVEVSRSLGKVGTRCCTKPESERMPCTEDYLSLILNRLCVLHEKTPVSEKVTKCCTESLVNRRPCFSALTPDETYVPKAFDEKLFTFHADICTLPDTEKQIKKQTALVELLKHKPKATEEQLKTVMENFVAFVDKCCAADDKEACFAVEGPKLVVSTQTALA

As to `C=C(CCCC)C(=O)CC[C@H](OC(C)=O)c1ccc(CO)o1`, the composite z-score is -0.471 with Albumin (Bos taurus); 0.0701 in experiment [2]; -0.117 in experiment [3]; 0.637 in [4]; 0.136 in experiment [5]; 0.164 in [6]. Also, the composite z-score is 0.865 with Sam68 (KHDRBS1); -0.149 in [7]; -0.0156 in [8]; -0.273 in experiment [9]; 0.228 in [10]; -0.0408 in experiment [11]. The composite z-score in experiment [12] is -0.332; in experiment [13], 1.03; in experiment [14], 0.361; in the experiment on Lefty1 it was 0.861; in experiment [16] it was -0.276. In addition, in experiment [1], the composite Z-score was 0.304 (inactive). Further, the values for the z-score in experiment [15] and in [17] were -0.0332 and -1.77 (inactive), respectively.

On to `C=CCN1C(=O)[C@@]2(O[C@@H](CCO)[C@H]([Si](C)(C)c3ccc(OC)cc3)[C@H]2C)c2cc(NC(C)=O)ccc21`, for which the composite z-score with Albumin (Bos taurus) was -0.0164; in experiment [2] it was 0.307; in experiment [3] it was -0.044; in [4], 0.366; in experiment [5], 2.57; in experiment [6], 0.423. For the same molecule, the composite z-score was 1.33 with Sam68 (KHDRBS1); 0.835 in [7]; 0.915 in experiment [8]; 1.48 in [9]; 1.21 in [10]; 0.0016 in experiment [11]. Also, the composite z-score worked out at 0.818 in experiment [12]; 1.34 in experiment [13]; 1.45 in [14]; 1.22 in the experiment with Lefty1; 0.948 in [16]. Moreover, the composite Z-score in experiment [1] was 0.347 (inactive). For the same molecule, the z-score in experiment [15] was 0.921; in [17] it was -0.301 (inactive).

With `CC(C)OC(=O)C1=CCC(c2cccc(Cl)c2)O1` (stereo not given), the composite z-score with Albumin (Bos taurus) was 0.569; in experiment [2], -0.36; in [3], -0.169; in experiment [4] it was 0.848; in experiment [5], 2.72; in experiment [6], -0.157. For the same molecule, the composite z-score in the experiment with Sam68 (KHDRBS1) was 0.649; in [7], -1.72; in experiment [8] it was 0.417; in [9], 0.872; in [10] it was 0.291; in experiment [11] it was -0.0871. The composite z-score in experiment [12] was 0.455; in [13] it was -0.328; in [14] it was -1.59; in the experiment on Lefty1 it was -1.11; in [16], 0.58. Further, the composite Z-score in [1] is 0.403 (inactive). The z-score is -1.4 in [15] and 2.09 (inactive) in experiment [17].

For `COc1ccc(CCNC(=O)[C@@]2(C)c3ccccc3C(=O)N(Cc3ccccc3)[C@H]2c2ccc(CO)cc2)cc1`, the composite z-score is 0.365 with Albumin (Bos taurus); 0.178 in experiment [2]; -0.116 in experiment [3]; 0.446 in experiment [4]; 1.51 in experiment [5]; 0.941 in experiment [6]. Further, the composite z-score worked out at 1.16 in the experiment with Sam68 (KHDRBS1); 0.594 in experiment [7]; 1.14 in experiment [8]; 1.01 in experiment [9]; 1.29 in experiment [10]; 0.652 in experiment [11]. For the same molecule, the composite z-score came out at 1 in experiment [12]; 1.45 in experiment [13]; 1.42 in experiment [14]; 1.57 with Lefty1; 0.62 in [16]. In [1], the composite Z-score is 0.247 (inactive). The z-score is -1.72 in [15] and 1.11 (inactive) in [17].

Turning to `[N-]=[N+]=NCc1ccccc1C[C@]1(C(=O)N2CCOCC2)N=C(c2ccc(OCCCO)cc2)O[C@H]1c1ccccc1`, the composite z-score was 0.905 in the experiment with Albumin (Bos taurus); 0.0582 in experiment [2]; -0.14 in experiment [3]; 0.501 in experiment [4]; 1.07 in [5]; 0.444 in [6]. Also, the composite z-score in the experiment on Sam68 (KHDRBS1) was 0.965; in experiment [7], -0.731; in experiment [8], 1.07; in experiment [9], 1.22; in [10], 0.672; in experiment [11], -0.0665. The composite z-score in [12] amounted to 0.909; in experiment [13], 0.826; in experiment [14], 0.816; with Lefty1 it was 0.0094; in [16], 0.359. Moreover, the composite Z-score in [1] is 0.271 (inactive). The z-score is 0.078 in experiment [15] and 0.4 (inactive) in experiment [17].

For the molecule `CC(C)(C)OC(=O)CC[C@@]1(C(=O)NCC(O)CO)N=C(c2ccc(OCCCO)cc2)O[C@@H]1c1ccccc1` (stereo not given in full), the composite z-score with Albumin (Bos taurus) was 1.01; in experiment [2] it was 0.178; in [3], -0.0896; in experiment [4], 0.892; in [5], 3.67; in experiment [6], 1.34. Moreover, the composite z-score in the experiment with Sam68 (KHDRBS1) was 0.965; in experiment [7], -1.65; in [8], 0.537; in experiment [9], 0.0885; in [10], 0.913; in experiment [11] it was 0.415. For the same molecule, the composite z-score in experiment [12] is 0.681; in experiment [13], 0.392; in experiment [14], -0.691; in the experiment with Lefty1, -0.0491; in experiment [16], 0.467. The composite Z-score in experiment [1] was 0.595 (inactive). Besides, the z-score in experiment [15] was 0.477; in experiment [17], -0.962 (inactive).

For the molecule `CN(C)CCCC[C@@H]1NC(=O)[C@H]2C[C@@H](C(=O)NCCCCCNC(=O)CS)[C@@H](c3ccc(O)cc3)N2C1=O`, the composite z-score with Albumin (Bos taurus) is 0.74; in experiment [2], -0.374; in experiment [3] it was -0.127; in experiment [4] it was -0.204; in [5] it was 0.268; in experiment [6], -0.733. Besides, the composite z-score with Sam68 (KHDRBS1) was -1.38; in experiment [7] it was -0.688; in experiment [8], 0.734; in experiment [9], 0.504; in [10], -0.54; in experiment [11], -0.0308. Further, the composite z-score in experiment [12] was -0.293; in experiment [13], 0.756; in experiment [14], 0.421; in the experiment with Lefty1, -0.78; in [16], -0.128. In addition, the composite Z-score in experiment [1] is 0.157 (inactive). Further, the values for the z-score in experiment [15] and in experiment [17] were 0.64 and -1.25 (inactive), respectively.

Consider `CN1C(=O)C2C=CC(C(O)C3=C[C@H]4C[C@@H](C3)C4(C)C)N(Nc3ccc([N+](=O)[O-])cc3[N+](=O)[O-])C2C1=O` (stereo not given in full), for which the composite z-score amounted to 0.909 in the experiment with Albumin (Bos taurus); 0.289 in experiment [2]; 0.186 in [3]; 0.722 in experiment [4]; 2.38 in [5]; 0.805 in [6]. Moreover, the composite z-score in the experiment with Sam68 (KHDRBS1) is 1.12; in experiment [7], 0.51; in experiment [8], 1.16; in [9], 1.45; in [10] it was 1.16; in experiment [11], 0.588. The composite z-score in experiment [12] is 0.978; in experiment [13], 1.07; in experiment [14] it was 0.0958; in the experiment with Lefty1, 0.181; in experiment [16], 1.02. The composite Z-score in experiment [1] was 1.09 (inactive). The z-score in experiment [15] was 0.731; in experiment [17], -0.88 (inactive).
